DT40 TDP1 CPT – growth inhibition of DT40 Tdp1-/-;hTDP1 cells with camptothecin (screen for TDP1 inhibitors). Potency, µM (doses to about 46.2 µM), most hits filed as inhibitors. hit rate 12% among 420,000. chicken DT40 Tdp1-/-;hTDP1 cells + 20 nM CPT, ATP luminescence, 48 h; note: nearly all actives have a fitted effect of over 55% in size
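Chicken DT40 Tdp1-/- cells complemented with human TDP1, 400 cells/well, exposed to compounds plus 20 nM camptothecin for at least 48 h at 37 C; viability read as ATP content by CellTiter-Glo luminescence.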
HT1080 IDH1KD tx – HT-1080 IDH1 knockdown cell toxicity (counter line). HT-1080 IDH1 knockdown viability, ATP luminescence, 48 h. Potency, µM (top dose mostly 46.1 µM), most hits filed as cytotoxic. hit rate 2% among 360,000
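Cytotoxicity counter-line: IDH1KD HT-1080, 48 h, CellTiter-Glo. Curves classed by r2, magnitude and activity.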
IL1B secr inh – blocks inflammasome-driven IL-1 beta release | activity change, % at 57.5 µM | THP-1 LPS/ATP IL-1B secretion, AlphaLISA, 16 h; active compounds read low | hit rate 4.7% among 360,000; in the data active = activity change below about -50%; inconclusive = mostly about -30% to -49%
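THP-1 cells pretreated 1 hr with compounds (up to 57.5 uM final), then stimulated with LPS (250 ng/mL final) plus ATP (1.25 mM final); secreted IL-1B measured by AlphaLISA after 16 hr, decreased signal indicating inhibition.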
HT1080-NT tox – kills 2HG-producing HT-1080-NT fibrosarcoma cells | Potency, µM (doses to about 46.1 µM), actives largely listed as cytotoxic | HT-1080-NT fibrosarcoma viability, CellTiter-Glo ATP luminescence, 48 h | hit rate 1.6% among 360,000;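 note: NT is the 2HG producing partner of a matched IDH1 knockdown line; nearly all actives have a fitted effect of over 55% in size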
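Read-out is CellTiter-Glo luminescence after 10 minutes at room temperature, following 48 hours' compound treatment of HT-1080-NT cells (750 cells/well, RPMI, 5% FBS, 37 degrees C).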
TDP1 cell noCPT – qHTS for Inhibitors of human tyrosyl-DNA phosphodiesterase 1 (TDP1): qHTS in cells in absence of CPT; DT40 Tdp1-/- hTDP1 cells, no CPT, ATP luminescence, 48 h; Potency, µM (series often up to 46.2 µM), usual class: inhibitors; hit rate 15% among 420,000; note: nearly all actives have a fitted effect of over 55% in size
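Stably hTDP1-transfected Tdp1-null chicken DT40 cells were treated with library compounds minus camptothecin and grown for at least 48 hr at 37 °C, after which cellular ATP was quantified by luminescence.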
ELG1 DNA repair – blocks ELG1-dependent DNA repair in HEK293T cells; HEK293T ELG1-luciferase reporter, luminescence, 16 h; DNA damage induced by 5-fluorouridine; AID 504467; Potency, µM (highest dose often 46.1 µM), actives largely listed as inhibitors; hit rate 2.3% among 330,000; note: nearly all actives have a fitted effect of over 55% in size
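Reporter activity after DNA damage by 5-fluorouridine is monitored. Compound-treated cells incubate 16 hr at 37 °C, then ONE-Glo is added for 30 min before luminescence reading.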
Numbers stand for hits; n = inactive; u = inconclusive; x = not tested or not shown. The list is not random: actives were taken first. Their share in the collection is about 19%. Unless noted, calls come from the whole dose curve; as a rule, active = well fitted curve in the direction sought with a large enough effect; inconclusive = small, poorly fitted or top-dose-only effect, or another doubt; inactive = no such curve, though single readings can be large; an effect the other way counts as inactive or inconclusive.

SMILES	DT40 TDP1 CPT	HT1080 IDH1KD tx	IL1B secr inh	HT1080-NT tox	TDP1 cell noCPT	ELG1 DNA repair
Cn1nc(C(F)(F)F)c2cc(C(=O)Nc3ccc(Cl)cc3)sc21	u	n	u	n	u	u
Cc1cccc(N=C2CCCC2C(=O)Nc2cccc(C)c2C)c1C (stereo not given)	n	n	n	n	n	x
CSc1nc(-c2ccccc2)nn1C(=O)c1ccccc1	u	n	n	n	23µM	n
Cc1ccc(CSCC(=O)N/N=C/c2ccc(OCC(=O)Nc3ccc(C)cc3)cc2)cc1	u	n	n	n	u	u
CSC(=S)N/N=C(\C)c1ccccc1	3.3µM	n	n	n	u	u
O/N=C(/C[n+]1ccsc1)c1ccc(I)cc1	5µM	x	x	x	3.5µM	x
Cn1c(CNC(=O)CCNC(=O)c2ccccc2F)cc(=O)n(C)c1=O	n	n	n	n	n	u
CCc1nn(CC(=O)NCCCN(CC(C)C)CC(C)C)c(=O)c2cc3sc(C)cc3n12	n	x	x	x	u	x
CCCn1ccc2c(OCC(=O)Nc3ccc(F)cc3F)cccc2c1=O	16.4µM	x	x	x	u	x
O=C1c2ccccc2C(c2nnnn2Cc2ccccc2)N1Cc1ccc2c(c1)OCO2 (stereo not given)	n	n	n	n	n	x
CCOC(=O)C1=C(CS(=O)(=O)c2ccc(C)c(C)c2)NC(=O)NC1c1ccc(O)cc1 (stereo not given)	n	n	n	n	n	n
Cc1ccc(C(=O)NNC(=O)CCCN2C(=O)/C(=C/c3ccccc3Cl)SC2=S)cc1	u	n	-107	n	u	n
Oc1c(C(Nc2nc3ccccc3s2)c2ccco2)ccc2cccnc12 (stereo not given)	3.7µM	u	-99	n	5.2µM	u
COc1ccc(N2CC(C(=O)Nc3cc(C)ccn3)CC2=O)cc1 (stereo not given)	n	n	n	n	n	n
O=C(Nc1cccc(Br)c1)c1ccc(CN2CCc3ccccc3C2)cc1	u	u	n	16µM	16µM	u
COCCN1C(=O)CCC1(C)C(=O)NC1CCCC1 (stereo not given)	n	n	n	n	n	x
C[C@H](NC(=O)[C@@H]1Cc2ccccc2CN1)C(=O)NC1CCCC1	n	n	n	n	n	n
O=C(/C=C/c1ccc2c(c1)OCO2)c1ccc[nH]1	n	n	-95	n	u	u
Cc1ccc(Nc2nc3ccccc3[nH]2)nc1	u	n	-53	n	16µM	u
FC(F)(F)c1cccc(Cn2c3[n+](c4ccc(C(F)(F)F)cc42)CCCCC3)c1	u	n	-77	n	23µM	u
CCOc1ccc(NC(=O)c2ccc(N3CC4CC(C3)c3cccc(=O)n3C4)c(NC(=O)c3cccnc3)c2)cc1 (stereo not given)	n	n	n	n	n	n
O=C(NCCN1CCOCC1)C1CCN(c2ncnc3c2sc2cccc(F)c23)CC1	12µM	n	n	n	21µM	u
COc1cc(NC(=O)[C@@H]2CCCN2S(=O)(=O)c2cccc3cccnc23)cc(OC)c1OC	n	n	n	n	n	n
NC(=O)c1ccsc1NC(=O)c1ccc([N+](=O)[O-])o1	13µM	u	-68	u	8.2µM	n
Cc1ccccc1-n1c(SCC(=O)NC(N)=O)nc2sc(-c3ccccc3)cc2c1=O	u	n	n	n	u	u

Bioassay records (PubChem BioAssay)
